A selection: hits, their analogues and other compounds. The true share with any hit is near 2.3%.
MITF TRPM1 inh: inhibitors of MITF-dependent TRPM1 promoter reporter, primary screen, cell-based, SK-MEL-5, single point, luciferase | 330,000 tested, 0.83% active | inhibition, % at 12.5 µM | SK-MEL-5 TRPM1 promoter luciferase, 24 h;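 active = mean inhibition across replicates of 60% or more, whatever share of single replicates reaches that level; inconclusive = some that reach 60%, reason not given; inactive = mean inhibition across replicates below 60%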
Jurkat NFkB inh: inhibitors of induced NF-kB luciferase reporter, primary screen, TCR NF-kB activation inhibitor project, cell-based, luminescence, uHTS. Jurkat, PMA/ionomycin-induced NF-kB luciferase reporter. inhibition, % at 4 µM. 330,000 tested, 0.53% active. AID 435003, 2010; in the data active = inhibition above about 50%
Shn3 3UTR inh: reduction of Shn3 3'UTR firefly luciferase signal, primary screen, Schnurri-3 inhibitor project, cell-based, Clone20 osteoblasts, set 2 | AID 588674, 2011 | 360,000 tested, 0.52% active | Clone20 osteoblast Shn3 3'UTR firefly luciferase, 24 h | inhibition, % at 12.5 µM;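 active = mean inhibition of at least 75% with every replicate also reaching 75%; inconclusive = mean inhibition at least 75% but some replicate below; inactive = mean inhibition below 75%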;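 note: 0% = median of neutral control wells and 100% = pilot-screen positive control compound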
Gli-Sufu block: Gli-Sufu pathway antagonists, primary screen, luciferase luminescence, Sufu-KO-LIGHT cells, uHTS; Sufu-KO-LIGHT fibroblasts, Gli luciferase reporter luminescence; inhibition, % at 5 µM; 340,000 tested, 0.74% active;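 active = inhibition above about 55%, limit read from the data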;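 note: 0% = DMSO-treated cells and 100% = wells with medium but no cells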
697 NFkB inh: inhibitors of PMA/ionomycin-induced NF-kB reporter, 697 cells, primary screen, B-cell NF-kB inhibitor project, cell-based, luminescence, uHTS; 697 B-cell NF-kB luciferase reporter, 16 h; inhibition, % at 4 µM; 330,000 tested, 0.33% active; AID 435022, 2010; in the data active = inhibition above about 35%
EBV LMP1 NFkB: EBV LMP1-driven NF-kappaB luciferase reporter inhibitors, primary screen, cell-based, luminescence, single point. LMP1-induced NF-kappaB luciferase reporter cells. inhibition, % at 12.5 µM. 350,000 tested, 0.69% active. AID 504558, 2011; in the data active = inhibition above about 41%; inconclusive = no clear call, values can overlap the other calls;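 note: 0% = neutral control wells and 100% = reference inhibitor control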
Jurkat NFkB conf: PMA/ionomycin-induced NF-kB reporter inhibitors, Jurkat retest, confirmation, T-cell NF-kB inhibitor project, cell-based, luminescence, single concentration; shares compounds with Jurkat NFkB inh; Jurkat NF-kB luciferase, 16 h; inhibition, % at 4 µM; 2,700 tested, 27% active; AID 435020, 2010;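 active = inhibition reaching about 45% at 4 µM in either replicate, limit read from the data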;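 note: plate controls were PMA/ionomycin stimulated DMSO wells for no effect and unstimulated DMSO wells for full effect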
Starred values were filed as active, the others as inactive; ? = inconclusive; · = no result given.

SMILES	MITF TRPM1 inh	Jurkat NFkB inh	Shn3 3UTR inh	Gli-Sufu block	697 NFkB inh	EBV LMP1 NFkB	Jurkat NFkB conf
CCOc1cc(S(=O)(=O)NCc2ccc(OC)cc2)c(OCC)cc1-n1cnnn1	-1	57*	-18	-7	-27	16	12
COc1cc(/C=C2\SC(=O)N(CC(=O)Nc3ccccc3F)C2=O)cc(Cl)c1O	9	16	10	12	31	7	·
CCC(=O)NC(C)c1cc(Cl)c2ccccc2c1O (configuration not stated)	-10	-12	-35	-19	13	1	·
Cc1cc(NCCN2CCOCC2)n2ncc(-c3ccccc3)c2n1	-30	-179	-46	-75	-139	-20	-88
Cc1nn(Cc2ccccc2)c(C)c1NC(=O)c1ccc([N+](=O)[O-])cc1[N+](=O)[O-]	-5	2	-7	-4	21	0	·
CCc1cc2c(=O)nc3n(c2s1)Cc1ccccc1/C3=C(/O)c1ccc(F)cc1	-17	10	-10	·	-37	-9	·
Cc1csc(NC(=O)C(C)Oc2ccc(Br)cc2)n1 (configuration not stated)	-7	5	10	-2	11	-3	·
Cc1cc(C)c(C#N)c(SCc2nnc(-c3ccccc3[N+](=O)[O-])o2)n1	-15	-184	-28	-89	-222	-54	-124
Cn1c(SCC(=O)NC(=O)c2cccc([N+](=O)[O-])c2)nnc1-c1ccc(F)cc1	-3	5	10	-4	29	6	·
COc1ccc(S(=O)(=O)N2CCCCCC2)cc1NC(=O)c1ccccc1F	15	5	-5	-3	-3	-11	·
O=C(NC1CCCc2c1cnn2-c1cc(F)cc(F)c1)c1ccccn1 (configuration not stated)	-4	-4	-7	3	-30	-1	·
CC1CC(=O)NN=C1c1ccc(N)c([N+](=O)[O-])c1 (configuration not stated)	-13	-2	-5	-15	0	10	·
Cc1c(CC(=O)NCCC(=O)O)c(=O)oc2cc3oc4c(c3cc12)CCCC4	5	16	6	7	17	7	·
O=C(Cn1cnc2ccccc21)N/N=C/c1cccc([N+](=O)[O-])c1	5	6	-2	16	9	-5	·
Cc1nc(NC2=NCN(CCCN3CCOCC3)CN2)nc2c(C)cccc12	35	64*	7	18	-38	-9	-2
CCOc1cc(N2CCOCC2)c(OCC)cc1NC(=O)c1cccc(S(=O)(=O)N2CCOCC2)c1	-1	-10	8	8	-19	-9	·
CCOC(=O)C(C)Oc1cccc2c(=O)n(CC(=O)NCc3ccco3)ccc12 (configuration not stated)	15	57*	9	30	-14	-8	43
CCOc1cc(CNCCCN2CCOCC2)cc(Br)c1OCC(=O)Nc1cccc(C(F)(F)F)c1	74*	60*	13	-1	18	-45	8
COC(=O)CC1=C(C(=O)OC)C(c2ccc3c(c2Cl)OCO3)C(C#N)=C(N)O1 (configuration not stated)	1	-8	8	-4	-31	4	·
Oc1c(C(Nc2cccc(C(F)(F)F)c2)c2cccnc2)ccc2cccnc12 (configuration not stated)	-25	-7	48	23	-34	7	·
Cc1ccc(C)c(Cn2c(O)c(N=NC(=S)Nc3ccccc3F)c3ccccc32)c1	21	19	55	9	-10	45*	·
COC(=O)c1ccc(C)c(NC(=S)NCc2ccc(Cl)cc2)c1	-2	9	2	0	-15	-1	·
Cc1cccc(-c2sc(Nc3ccccc3)n[n+]2-c2ccc(F)cc2)c1	-20	-28	-21	15	22	-1	·
Cc1ccc2[nH]c3c(N4CCOCC4)ncnc3c2c1	-30	-1	11	19	-11	18	·
CN(C)c1cccc(C(=O)Nc2cccc(F)c2)c1	-23	-37	-22	-63	-27	-7	·
SMILES	MITF TRPM1 inh	Jurkat NFkB inh	Shn3 3UTR inh	Gli-Sufu block	697 NFkB inh	EBV LMP1 NFkB	Jurkat NFkB conf
O=C1CC(c2cccc(Cl)c2)c2cc3c(cc2N1)CCC3 (configuration not stated)	39	56*	37	3	-60	18	35
CCN1CCN(CCOc2ccc(Cl)cc2)CC1	-20	-7	38	6	12	1	·
O=C1CN(C(=O)c2cccc(Br)c2)c2ccccc2N1	28	52*	6	-7	-39	-10	16
CCOc1ccc(Nc2nc(N)nc(CCl)n2)cc1	16	59*	-35	9	-11	14	10
CCCCCc1ccc(-c2cn(CC3CCCCC3)nn2)cc1	-10	6	-16	-13	-1	-1	·
CCOc1ccc2c(c1)OC(c1ccc(C)cc1)(C(F)(F)F)NC2=O (configuration not stated)	39	60*	-2	28	10	-6	41
Clc1ccccc1/C=N/Nc1cc(N2CCOCC2)ncn1	-59	-60	-117	-78	-102	-25	·
O=C(Nc1cccc(C(=O)NC2CCCCC2)c1)c1ccccc1	-3	4	-3	-2	-19	-5	·
CC(=O)c1cccc(NC(=O)C2CC(=O)N(c3ccc4c(c3)OCCO4)C2)c1 (configuration not stated)	3	-4	4	-2	-12	39	·
O=C(NCCCn1ccnc1)/C(=C\c1cccs1)NC(=O)c1ccco1	-1	2	-1	-4	14	-1	·
CCCCNc1cc(C)nc(NCc2ccccc2)n1	19	70*	84	-32	-37	0	21
COc1ccccc1CNS(=O)(=O)c1cc(CN2C(=O)c3cccnc3C2=O)ccc1OC	1	9	1	5	1	5	·
O=C(CSc1nnnn1-c1ccccc1)Nc1nsc(-c2ccccc2)n1	-3	-4	12	-1	0	10	·
CCCOc1ccccc1C1CC(=O)NC2=C1C(=O)CCC2 (configuration not stated)	19	59*	-2	10	-54	2	25
COc1cc(C2C(C#N)=C(N)Oc3cc(O)ccc32)cc(OC)c1OC (configuration not stated)	9	53*	12	26	-18	7	10
O=C(Nc1ccc(S(=O)(=O)N2CCCCC2)cc1)c1ccc(CN2CCc3ccccc3C2)cc1	42	80*	84	-6	10	20	78*
Clc1ccc(CSc2nncn2-c2ccc3c(c2)OCCO3)cc1	2	58*	-8	7	-46	-7	44
